Source: PubChem BioAssay (several laboratories)
CCHF vOTU inh: CCHFV vOTU protease inhibition. actives 0.55% (n = 370,000). AID 651958. Pep-AMC fluorescence. inhibition, % at 11.5 µM; in the data active = inhibition above about 30%; note: 0% = vehicle wells with enzyme and 100% = no enzyme wells
RecA intein inh: blocks M. tuberculosis RecA intein splicing; P9WHJ3; cell-free RecA intein splicing, fluorescence; inhibition, % (test concentration not listed); actives 0.75% (n = 290,000); in the data active = inhibition above about 30%;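 note: 0% = vehicle wells and 100% = reference inhibitor control wells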
Mtb FBA inh: inhibitors of M. tuberculosis fructose-bisphosphate aldolase. P9WQA3. purified M. tuberculosis FBA, fluorescence read-out. inhibition, % at 1 µM. actives 2.3% (n = 360,000). AID 588726;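 note: 0% = vehicle and 100% = reference inhibitor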
Target sequence (P9WQA3 whole entry, looked up): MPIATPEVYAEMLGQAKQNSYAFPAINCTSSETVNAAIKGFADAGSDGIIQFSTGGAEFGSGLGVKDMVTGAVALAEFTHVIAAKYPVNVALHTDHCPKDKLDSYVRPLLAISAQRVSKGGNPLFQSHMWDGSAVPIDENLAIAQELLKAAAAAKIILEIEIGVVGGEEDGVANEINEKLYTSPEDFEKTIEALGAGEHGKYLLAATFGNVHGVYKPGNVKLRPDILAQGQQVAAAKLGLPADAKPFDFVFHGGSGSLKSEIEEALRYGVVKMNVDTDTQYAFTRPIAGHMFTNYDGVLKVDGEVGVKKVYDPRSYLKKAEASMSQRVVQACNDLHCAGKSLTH
GDH-TPI counter-1: GDH-TPI coupled enzyme inhibition counter-screen. actives 1.2% (n = 360,000). inhibition, % at 4.8 µM. AID 588335. GDH-TPI coupled enzyme counterscreen, NADH absorbance; in the data active = inhibition above about 30%;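 note: 0% = DMSO wells and 100% = wells lacking the enzyme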
Mtb FBA confirm: confirmation of M. tuberculosis fructose-bisphosphate aldolase inhibitors. shares compounds with Mtb FBA inh. purified M. tuberculosis FBA, fluorescence read-out. inhibition, % at 1 µM. actives 78% (n = 5,600);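 note: 0% = vehicle wells and 100% = reference inhibitor wells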
GDH-TPI counter-2: inhibits GDH-TPI coupling enzymes, flagging Mtb FBA hits; GDH-TPI coupled enzyme counterscreen, fluorescence; inhibition, % at 1 µM; actives 81% (n = 5,600); shares compounds with Mtb FBA inh; in the data active = inhibition above about 10%
Numbers without * were called inactive; / = no result given; + = active, no number. A selection: hits, their analogues and other compounds. The true share with any hit is near 4.2%. Cut-off read from the data, not from the text of the source, unless noted: active = inhibition above about 27%; inactive = the rest.

SMILES | CCHF vOTU inh | RecA intein inh | Mtb FBA inh | GDH-TPI counter-1 | Mtb FBA confirm | GDH-TPI counter-2
O=C(CSc1nc(=O)n(CCCN2CCOCC2)c2c1CCC2)Nc1ccc([N+](=O)[O-])cc1 | 2.7 | 2.2 | -1.0 | 18.9 | / | /
Cc1ccc(S(=O)(=O)Nc2ccccc2C(=O)NCc2cccnc2)cc1 | -8.1 | -3.2 | 50.6* | -2.2 | 58.7* | 47.9*
COC(=O)Nc1c(-c2ccccc2)nc2ccccn12 | -24.2 | -3.6 | 74.6* | 1.8 | 188.4* | 140.2*
CCOC(=O)N1CCC(NC(=O)CSCc2nc(-c3ccc(C)cc3)oc2C)CC1 | 1.5 | -0.6 | 51.5* | -1.7 | 21.5 | 20.0*
CC(Oc1ccc2c(-c3ccccc3)cc(=O)oc2c1)C(=O)NCCN1CCOCC1 (stereo not given) | -1.6 | -3.3 | -1.7 | 21.4 | / | /
CC(=O)Nc1ccc(S(=O)(=O)Nc2nc3ccccc3nc2Nc2cccc(O)c2)cc1 | 8.6 | 0.1 | 74.6* | 25.3 | 72.1* | 58.2*
Cc1nc2c(c(=O)c3ccccc3n2C)c(=O)n1C1CCCCCC1 | -2.0 | 5.2 | 37.1* | 16.1 | 45.4* | 45.8*
C=CC[C@@H](Cc1ccc(F)cc1)C(=O)OC[C@@H]1CCCN1C(=O)[C@H](CC=C)CC(=O)N(CCO)Cc1ccccc1 | 11.1 | / | -1.5 | 11.7 | / | /
Cc1ccc(OCC(=O)N2CCC3(CC2)CC(=O)c2ccccc2O3)cc1 | -9.7 | 2.4 | 5.0 | 3.5 | / | /
COc1ccc(N(CC(=O)NCc2cccs2)S(=O)(=O)c2ccc(F)cc2)cc1 | 7.7 | / | 1.7 | 9.5 | / | /
COc1cc(/C=C(/C#N)c2nc3ccccc3[nH]2)ccc1OCc1ccc(C(=O)O)o1 | 2.4 | -3.3 | 4.6 | 23.6 | / | /
CCOc1ccccc1CNC(=O)c1ccc2c(c1)N(CC)CCS2 | -52.8 | -8.4 | 74.3* | 13.9 | 25.6 | 20.9*
O=C(CC1S/C(=N/N=C/c2ccco2)NC1=O)Nc1ccccc1 (stereo not given) | 7.9 | -1.5 | 14.0 | 15.0 | / | /
Cc1cc(C)n2cc(CSc3ncn[nH]3)nc2n1 | -45.1 | -2.3 | 94.8* | 2.5 | 1.2 | -6.5
CCCCCCCCN1C(=O)[C@@H](CC(=O)N2CCCC2)C[C@@]2(C(=O)OC)C1=C[C@H](C1CCCC1)O[C@@H]2C | 27.1 | / | / | / | / | /
CCCC(CNC(C)=O)(C1=CCCCC1)c1ccccc1 (stereo not given) | 1.8 | / | -1.3 | -6.7 | / | /
c1ccc(-c2noc(-c3cccc4ccccc34)n2)nc1 | -7.7 | -0.6 | 45.5* | -3.9 | + | +
CC(=O)Nc1ccc2nc(-c3ccncc3)[nH]c2c1 | -7.4 | -0.4 | 32.2* | 12.4 | + | +
CN(CC(=O)Nc1cccc(F)c1)CC(=O)N(C)CC(=O)Nc1ccccc1Br | 0.3 | / | -1.1 | 9.3 | / | /
O=C(Nc1ccc2c(c1)CCCN2C(=O)c1cccs1)c1c(F)cccc1Cl | 23.6 | 7.1 | 98.8* | 24.1 | + | 199.5*
O=C(Cn1ccc2ccccc2c1=O)NCCC(=O)Nc1cccc(Cl)c1 | / | -2.6 | 0.7 | -0.8 | / | /
O=C(c1ccc(Cl)c(S(=O)(=O)N2CCCCCC2)c1)N1CCCC(C(F)(F)F)C1 (stereo not given) | 5.0 | 5.2 | 44.6* | 0.7 | 64.6* | 46.1*
CC1CCCCN1CCCNC(=O)c1ccc2nc(N3CCCCC3)sc2c1 (stereo not given) | 12.7 | 1.5 | 1.2 | 11.1 | / | /
CC1=CC(c2ccccc2)n2nc(N3C(=O)CCC3=O)nc2N1 (stereo not given) | -109.8 | -17.2 | 104.4* | 3.5 | 73.8* | 41.4*
CCC(=O)NCCNC(=O)c1c(SC)nsc1SC | -0.9 | -0.7 | -0.6 | 2.3 | / | /
SMILES | CCHF vOTU inh | RecA intein inh | Mtb FBA inh | GDH-TPI counter-1 | Mtb FBA confirm | GDH-TPI counter-2
Cc1ccccc1N(CC(=O)NC1CCCC1)C(=O)C1(C)CC(=O)N=C2C=CC=CN21 (stereo not given) | -90.3 | 1.9 | 73.9* | 12.4 | 104.2* | 94.1*
CC1CCN(c2nc3c(cc2C#N)COC(C)(C)C3)CC1 | -31.1 | -3.0 | 39.6* | 3.5 | 90.8* | 63.2*
O=c1[nH]c2cc3c(cc2cc1CN(CCc1ccccc1)Cc1nnnn1CC1CCCO1)OCO3 (stereo not given) | -17.6 | / | 30.0* | 26.2 | 11.6 | 16.6*
CCCCn1c(N)c(N(CCC(C)C)C(=O)CC2CCCCC2)c(=O)[nH]c1=O | -8.3 | 6.8 | 1.9 | 10.8 | / | /
CNC(=O)c1cc2c(-c3ccccc3)nn(C)c2s1 | -34.0 | 0.5 | 72.8* | 6.7 | 102.3* | 79.7*
CSCC[C@H](NC(=O)COc1ccc(Cl)cc1)C(=O)N1CCC2(CC1)NCCc1[nH]cnc12 | 0.8 | -0.5 | 59.1* | 0.8 | 119.6* | 111.4*
